The values that follow come from PubChem BioAssay (NCATS).

Molecules are shown by their SMILES. Results filed as inconclusive are left out. Values without a mark were called inactive. The source made the active and inactive calls. Calls follow the shape of the dose curve; as a rule, active = well fitted inhibition curve with a large enough effect; inconclusive = small, poorly fitted or top-dose-only effect; inactive = flat fitted curve, though single readings scatter.

One assay concerns CRL-7250. Briefly: Cytotoxic Profiling of Annotated Libraries Using Quantitative High-Throughput Screening (AID 1296008). Also: nearly all actives have a fitted effect of over 60% in size. To be noted: Five cell lines viability, CellTiter-Glo ATP luminescence, 48-72 h; max response: hits give low values. The gist of the method: (§1)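 Compounds were pin-transferred onto cells and incubated 48 or 72 hr at 37 degree Celsius, 95% humidity. CellTiter-Glo was added, plates sat 10 min at room temperature, then ATP-coupled luminescence was imaged as the viability read-out.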
Background: Cellular ATP, detected with luciferase, serves as a proxy for viable cell number.

For a further assay, the system named is HEK293. The assay is described as above. To be noted: Five cell lines viability, CellTiter-Glo ATP luminescence, 48-72 h; max response: hits give low values. The gist of the method:
as §1
% is scaled to controls: 0 for no effect and ±100 for the full control effect; potency is read from the fitted curve at half-maximal effect.

`Cc1c2cc(c(C(=O)O)c1C)OC1OC(C(O)C(O)C1O)C(O)C(O)C1OC(O2)C(O)C(O)C1O` (centres undefined): the max response was -20.3% in the assay on CRL-7250 and -0.813% with HEK293.
In the case of `Cc1ccc(S(=O)(=O)Nc2ccccc2N2CCCCC2)s1`, the Potency in the assay on HEK293 was 18.4 µM (active).
In the case of `Nc1ncnc2c1nc(N)n2[C@@H]1O[C@H](CO)[C@@H](O)[C@H]1O`, the Potency was 2.59 µM (active) in the assay on CRL-7250 and 1.64 µM (active) with HEK293.
As for `CC(=O)O[C@H]1CC[C@@]2(C)C(CC[C@@H](C)[C@]23Cc2c(O)cc4c(c2O3)CN([C@@H](CCC(=O)O)C(=O)O)C4=O)C1(C)C` (some centres undefined), the max response in the assay with HEK293 was -7.36%.
As to `C=C(CCC1=C(C)[C@H]2[C@H](CC3[C@@H]4CC=C5C[C@@H](O)C[C@@H](O)[C@]5(C)C4[C@H](O)C[C@@]32C)O1)CO[C@@H]1O[C@H](CO)[C@@H](O)[C@H](O)[C@H]1O` (some centres undefined), in the assay with HEK293, the Potency was 1.37 µM (active).
Turning to `NC[C@@](O)(c1ccc(Cl)cc1)c1ccc(-c2cn[nH]c2)cc1`, the Potency with HEK293 was 5.8 µM (active).
Take `C=C1CC[C@@H]2[C@](C)(CO[C@@H]3O[C@H](CO)[C@@H](O)[C@H](O)[C@H]3O)[C@H](O)CC[C@@]2(C)[C@@H]1C/C=C1/C(=O)OC[C@H]1O`: the max response in the assay with CRL-7250 was 4.42%; with HEK293 it was -4.02%.
In the case of `C=CC(=O)Nc1cccc(Nc2nc(Nc3ccc(N4CCN(C(C)=O)CC4)cc3OC)ncc2C(F)(F)F)c1`, the Potency in the assay on HEK293 is 6.51 µM (active).
With `Cc1cccc(C)c1-n1c(=O)c2cnc(Nc3ccc(N4CCN(C)CC4)cc3)nc2n2c3ccccc3nc12`, the Potency in the assay on HEK293 is 0.517 µM (active).
Regarding `COc1ccc(-c2cnc3ccc(NCc4ccc(S(N)(=O)=O)cc4)nn23)cc1OC`, the max response in the assay with HEK293 is -0.271%.
On to `COCCN1CCN(Cc2ccc(-c3n[nH]c4c3C(=O)c3c(NC(=O)NN5CCOCC5)cccc3-4)cc2)CC1`, for which the Potency in the assay with HEK293 was 0.206 µM (active).
Consider `CO[C@H]1C[C@@H]2CC[C@@H](C)[C@@](O)(O2)C(=O)C(=O)N2CCCC[C@H]2C(=O)O[C@H]([C@H](C)C[C@@H]2CC[C@H](n3cnnn3)[C@H](OC)C2)CC(=O)[C@H](C)/C=C(\C)[C@@H](O)[C@@H](OC)C(=O)[C@H](C)C[C@H](C)/C=C/C=C/C=C/1C`, for which, in the assay with HEK293, the Potency is 0.0252 µM (active).
The same measure, in the same setting: next, `Cc1c(C(=O)Nc2ccc(N3CC(C)OC(C)C3)nc2)cccc1-c1ccc(OC(F)(F)F)cc1` (centres undefined): 9.2 µM (active); `Nc1ccccc1N`: 17.2 µM (active).
As for `CC(C)c1ccc(CO)cc1O[C@@H]1O[C@H](CO)[C@@H](O)[C@H](O)[C@H]1O`, in the assay on HEK293, the call was inactive.
Turning to `CCS(=O)(=O)N1CCN(c2ccc(Nc3ncc(C(N)=O)c(NC4CC4)n3)cc2)CC1`, the Potency in the assay with HEK293 is 7.31 µM (active).
Take `OCc1ccc(O[C@@H]2O[C@H](CO)[C@@H](O)[C@H](O)[C@H]2O)cc1`: in the assay on HEK293, the max response is -0.162%.
On to `CC1(C)CCC(C)(C)c2cc(C3(c4ccc(C(=O)O)cc4)OCCO3)ccc21`, for which the max response in the assay on HEK293 was -82.5%.
Turning to `CN1c2ccccc2C(=O)N2CCC3c4ccccc4NC3C21` (centres undefined), the Potency in the assay with HEK293 was 2.55 µM (active).
In the case of `N=c1nc2n(cc1F)C1OC(CO)C(O)C1O2` (centres undefined), the Potency with HEK293 is 5.17 µM (active).
With `CCCCNc1ncc2c(-c3ccc(F)cc3)nn(CC3CCC(N)CC3)c2n1` (centres undefined), the max response with HEK293 was -110%.
As to `O=C(Nc1ccc(Cl)cc1F)c1ccccc1O`, the Potency in the assay on HEK293 is 16.4 µM (active).
For `Cn1nnc(-c2ccc(-c3ccc(N4C[C@H](CO)OC4=O)cc3F)cn2)n1`, the Potency with HEK293 is 4.11 µM (active).
`CC1=CC(=O)CC(C)(C)C1CCC(C)O[C@@H]1O[C@H](CO[C@@H]2OC[C@@H](O)[C@H](O)[C@H]2O)[C@@H](O)[C@H](O)[C@H]1O` (some centres undefined): in the assay on HEK293, the max response is -8.79%.
Turning to `C=CC1C(OC2OC(CO)C(O)C(O)C2O)OC=C(C(=O)OC)C1CC(=O)OCC1C(C)C(O)CC1C(CO)COC(=O)CC1C(C(=O)O)=COC(OC2OC(CO)C(O)C(O)C2O)/C1=C\C` (centres undefined), in the assay on HEK293, the max response was 0.0453%.
As to `C=C1C(=O)O[C@@H]2[C@H]1CCC(C)=C1CCC(=O)O[C@]12C`, the Potency in the assay on HEK293 was 14.6 µM (active).
For the compound `C#CC[C@H](c1nc2cc(Cl)ccc2c(=O)n1Nc1ccccc1)N(CCCN)C(=O)c1cccc(Cl)c1F`, in the assay with HEK293, the Potency is 1.46 µM (active).
Turning to `C/C=C/c1ccc(O[C@@H]2O[C@H](CO)[C@@H](O)[C@H](O)[C@H]2O)c(OC)c1`, the Potency with HEK293 was 11.4 µM (active).
As to `O=c1[nH]ccc2cc(OC3CCNCC3)ccc12`, the max response in the assay with HEK293 was -16.8%.
For the compound `CNC(=O)c1cc(Oc2ccc3nc(N[C@@H]4CCCC[C@H]4O)sc3c2)ccn1`, the Potency with HEK293 is 16.4 µM (active).
With `CNC(=O)c1ccccc1Nc1cc(Nc2ccc(N3CCOCC3)cc2OC)ncc1C(F)(F)F`, in the assay on HEK293, the Potency is 6.51 µM (active).
